Only a selection was taken, and hits are over-represented in it overall.
Tb PYK inh: blocks Trypanosoma brucei pyruvate kinase | TbPYK enzyme, Kinase-Glo Plus ATP luminescence, 45 min | Potency, µM (titrated, usually from 76.8 µM), for inactives: at the highest dose activity, negative = inhibition, usual class: inhibitors | 410,000 compounds, 0.12% hits | AID 624173; active = well fitted curve in the direction sought with a large enough effect; inconclusive = small, poorly fitted or top-dose-only effect, or another doubt; inactive = no such curve, though single readings can be large; an effect the other way counts as inactive or inconclusive; note: potency is the fitted concentration of half-maximal effect; % is set by controls: 0 for no effect and ±100 for the full control effect; nearly all actives have a fitted effect of over 50% in size
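ADP (130 uM final) triggers the TbPYK reaction after compound addition; incubation is 45 min at room temperature. Kinase-Glo Plus is then added and luminescence imaged. Normalized data are fitted to concentration-effect curves.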
CHX counter: counter-screen for Shiga toxin inhibitors: cycloheximide protein synthesis inhibition; cell reporter, cycloheximide protein synthesis inhibition counterscreen; max response, %; 300,000 compounds, 12% hits; AID 2314; in the data active = max response mostly above about 13%, no sharp cut-off; inactive = mostly below about 14%; note: read at 38.3 µM for the half of the compounds with a filed dose; 0% is about no effect
NS1 inh: inhibitors of influenza NS1 protein function. Potency, µM (highest dose often 46.1 µM), for the others: top-dose activity, positive = more growth. AID 2326. 270,000 compounds, 0.4% hits; note: potency is the fitted concentration of half-maximal effect; actives are rising curves; nearly all actives have a fitted effect of over 50% in size
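Compounds were scored for reversing the slow growth caused by influenza A NS1 in S. cerevisiae, measured by optical density at 600 nm. Assay medium contained 2% galactose at pH 6.0; NS1-free yeast of the same strain were the positive control.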
SARS PLP yeast: SARS-CoV PLP inhibition in yeast; 330,000 compounds, 0.19% hits; AID 485353; Potency, µM (doses to about 32.9 µM), for inactives: top-dose activity, positive = growth rescue, most hits filed as activators; S. cerevisiae expressing SARS-CoV PLpro, growth rescue; note: potency is the fitted concentration of half-maximal effect; 0% is about no effect; nearly all actives have a fitted effect of over 55% in size
Shiga toxin inh: Shiga toxin inhibition; Vero cells, Shiga toxin protein synthesis inhibition reporter; inhibition, % at 38.7 µM; 290,000 compounds, 9.2% hits; AID 2315; in the data active = inhibition mostly above about 28%, no sharp cut-off; inactive = mostly below about 43%; note: 0% is about no effect
LmPK inhibitor: LmPK (Leishmania mexicana) enzyme inhibition | purified LmPK, Kinase-Glo ATP luminescence, 1 h | 290,000 compounds, 0.37% hits | Q27686 | Potency, µM (highest dose often 57.5 µM), for inactives: top-dose activity change, negative = inhibition, usual class: inhibitors | AID 1721; active = well fitted curve in the direction sought with a large enough effect; inconclusive = small, poorly fitted or top-dose-only effect, or another doubt; inactive = no such curve, though single readings can be large; an effect the other way counts as inactive or inconclusive; note: potency is the fitted concentration of half-maximal effect; % is set by controls: 0 for no effect and ±100 for the full control effect
Target sequence (Q27686 whole entry, looked up): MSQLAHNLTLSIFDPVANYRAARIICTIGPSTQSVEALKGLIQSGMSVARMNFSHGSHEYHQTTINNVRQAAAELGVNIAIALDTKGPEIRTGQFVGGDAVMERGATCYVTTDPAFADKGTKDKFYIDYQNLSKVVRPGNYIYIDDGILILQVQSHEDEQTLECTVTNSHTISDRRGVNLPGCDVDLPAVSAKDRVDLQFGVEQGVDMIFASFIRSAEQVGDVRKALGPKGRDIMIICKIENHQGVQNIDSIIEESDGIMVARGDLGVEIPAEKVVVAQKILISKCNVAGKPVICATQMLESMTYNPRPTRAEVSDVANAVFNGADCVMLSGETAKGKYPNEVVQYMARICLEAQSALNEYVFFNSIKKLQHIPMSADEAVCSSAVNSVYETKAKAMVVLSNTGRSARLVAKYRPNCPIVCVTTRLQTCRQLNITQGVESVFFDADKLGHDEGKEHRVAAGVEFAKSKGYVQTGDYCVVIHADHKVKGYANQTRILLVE
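qHTS format; LmPK 0.1 nM; substrates PEP 0.5 mM and ADP 0.1 mM. One-hour room-temperature incubation, then coupled luciferase luminescence; 0.5 nM enzyme wells mark activation.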
An asterisk follows results filed as active; ? = inconclusive; · = not tested or not shown. Unless noted, calls come from the whole dose curve.

SMILES	Tb PYK inh	CHX counter	NS1 inh	SARS PLP yeast	Shiga toxin inh	LmPK inhibitor
CCN1CCN(c2ccc(NC(=O)c3ccc([N+](=O)[O-])o3)cc2Cl)CC1	6%	23*	·	13%	-20	0%
Cc1ccc2nc(NC(=O)CSc3nncc(=O)n3N)sc2c1	-2%	34*	18%	5%	18	-2%
CC(C)(C)OC(=O)N/N=C\C=C\c1ccc2c(c1)OCO2	-3%	29*	-6%	-4%	34*	0%
c1ccc(-n2cnnc2SCc2nc3ccccc3s2)cc1	-11%	60*	-9%	-1%	61*	16%
CCNc1nc(-c2cc(C)n(Cc3ccco3)c2C)cs1	-8%	53*	0%	0%	104*	16%
CCOc1ccc(NC(=O)c2cc(=O)c3ccc(C)c(C)c3o2)cc1	-2%	·	·	·	·	·
CCOC(=O)C(CC)Sc1nnc2[nH]c(=O)cc(C)n12 (stereo not drawn)	-8%	·	·	·	·	·
COc1ccc(C(=O)N2c3ccc(C)cc3C(C)(c3ccccc3)CC2(C)C)cc1 (stereo not drawn)	-3%	·	·	·	·	·
COc1ccccc1OCCOC(=O)Nc1ccccc1	-4%	13*	7%	16%	26*	0%
COc1cccc(C(=O)N/N=C2/SCC(=O)N2CCc2ccc(OC)c(OC)c2)c1	-18%	-5	-10%	-1%	-8	-6%
COc1ccccc1CNC(=O)CCN=C1NS(=O)(=O)c2ccccc21	3%	·	·	-3%	·	·
COCCNC(=O)[C@@]1(Cc2ccccc2)C=C[C@@H](C)N1C(C)=O	6%	38*	5%	-3%	45*	2%
CCN(C(=O)Cn1c(=O)n(CC2CCC(C(=O)NC)CC2)c(=O)c2sccc21)c1ccccc1 (stereo not drawn)	-3%	·	·	·	·	·
COc1ccc(NC(=O)O/N=C/c2ccc(N(C)C)cc2)cc1	-2%	33*	-7%	-3%	57*	-1%
O=C(Nc1cccc2c(=O)[nH][nH]c(=O)c12)c1ccc([N+](=O)[O-])cc1	3%	·	·	·	·	·
COCCNC(=O)c1ccc2nc(CCc3ccccc3)oc2c1	-2%	·	·	·	·	·
O=C(O)c1ccccc1C(=O)OCc1ccccc1	-2%	5	-5%	·	17	3%
Cc1ccc(-n2c(CCC(=O)O)ccc2-c2cccs2)cc1C	?	7.9*	-10%	-6%	39	-1%
Cc1cccc(CC(=O)N2CCOCC2)c1	-1%	-2	7%	-5%	-14	-6%
Cc1csc(NC(=O)c2cc(C)oc2C)n1	-6%	28*	-11%	-6%	74*	?
COc1cc(OC)cc(-c2cc3nc(C)c(CCC(=O)O)c(C)n3n2)c1	-2%	-7	2%	-1%	-19	8%
CSc1ccccc1NC(=O)CO/N=C(\C)c1cc2ccccc2o1	2%	18*	-19%	-2%	31	6%
CCOc1ccc(/C=C/C(=O)c2c(O)cc(C)oc2=O)cc1	-15%	42*	?	7%	57*	?
Cc1ccc(/C(N)=N/OC(=O)N2CCOCC2)cc1	-3%	22*	-6%	-8%	16	-2%
Nc1nc(NCC2CCC(CNS(=O)(=O)c3cccc4ccccc34)CC2)nc2ccccc12 (stereo not drawn)	·	-7	·	·	-15	·
SMILES	Tb PYK inh	CHX counter	NS1 inh	SARS PLP yeast	Shiga toxin inh	LmPK inhibitor
c1ccc(-c2cn(C[C@H]3CC[C@@H]([C@@H]4CC[C@H](Cn5cc(-c6ccccc6)nn5)O4)O3)nn2)cc1	1%	-2	6%	2%	7	1%
Cc1c(C(=O)Nc2cccc(S(=O)(=O)N3CCOCC3)c2)oc2ccc(Br)cc12	-20%	·	·	1%	·	·
CCC(C)c1ccccc1NC(=O)c1cccc(-n2cnnn2)c1 (stereo not drawn)	1%	·	·	1%	·	·
COc1ccccc1CNc1ccc2c(c1)CCC2	-5%	32*	1%	-6%	·	9%
COc1ccc2nc(NC(=O)c3cccc(OCc4c(C)noc4C)c3)sc2c1	10%	44*	3%	8%	118*	0%
CCc1ccc(-c2cnc3ccccc3n2)cc1NC(=O)CNC(=O)c1ccccc1	-4%	37*	-7%	1%	105*	-8%
CCc1cc(C(=O)N(Cc2ccccc2)c2c(N)n(CCOC)c(=O)[nH]c2=O)sc1C	-13%	·	·	-7%	·	·
Cc1ccc(NC(=O)COC(=O)c2ccn(C)n2)cc1	10%	20*	-13%	5%	19	1%
Cc1cccc(OCc2nnc(SC(C)C(=O)Nc3ccc(N4CCOCC4)cc3)o2)c1 (stereo not drawn)	-22%	·	·	0%	·	·
CC(C)C(=O)Nc1nc2cc3c(cc2s1)OCO3	0%	26*	1%	-10%	77*	-6%
C=CCNC(=O)COc1ccc(S(=O)(=O)N2CCCC2)cc1	7%	-4	-1%	0%	12	1%
Cc1ccc(-c2nc(-c3ccncc3)no2)cc1Cl	-3%	28*	0%	1%	61*	2%
CC(C)(C)C1CCC(C(=O)Nc2nccs2)CC1 (stereo not drawn)	4%	15	4%	7%	47*	3%
COc1ccc(NC(=O)Nc2ccc(Br)c(C)c2)cc1	3%	11	0%	-1%	31*	0%
COc1cc(OC)cc(C(=O)N2CCC(C(=O)NCCc3ccccc3)CC2)c1	4%	24*	-18%	2%	·	1%
O=[N+]([O-])c1ccc(C[n+]2c(-c3ccccc3)cc(-c3ccccc3)cc2-c2ccccc2)cc1	-2%	·	·	1%	·	·
CCCCOCCOc1nc(-c2ccc(C(=O)O)c(F)c2)sc1C	0%	·	·	·	·	·
CCOc1ccc(N2C(=O)C(Cl)=C(Nc3ccccc3O)C2=O)cc1	-7%	37*	-120%	-20%	97*	1%
COc1ccc(C(=O)C[n+]2cccc3cc(OC)ccc32)cc1	-6%	3	-1%	-2%	-8	0%
O=C(COCc1cc(-c2cccs2)on1)NCc1ccc(F)cc1	-6%	·	·	·	·	·
CC(=O)Nc1nc2cc3c(cc2s1)OCCO3	-21%	44*	-9%	5%	29*	-19%
CCc1nc(SCC(=O)c2ccc(C)c(C)c2)n[nH]1	-20%	12	-19%	3%	70*	2%
COc1ccccc1N1CCN(/N=C/c2ccc(C(=O)O)cc2)CC1	-4%	48*	5%	2%	154*	-3%
O=C1c2ccccc2C(c2nnnn2-c2ccc3c(c2)OCCO3)N1Cc1ccco1 (stereo not drawn)	-16%	·	·	·	·	·
COc1ccccc1OCCSc1nc2ccccc2n1CC(O)CO (stereo not drawn)	2%	13*	18%	-2%	25	-7%
CC(=O)c1c(C)nc(-c2ccc(Cl)cc2)nc1N=CN(C)C	0%	46*	-12%	-19%	70*	7%
O=C(Oc1cccc2cccnc12)c1cccc([N+](=O)[O-])c1	4%	-5	-44%	-1%	-18	-2%
CCc1ccccc1NC(=O)CCS(=O)(=O)c1cccc2nonc12	-4%	·	·	·	·	·

Bioassay records from PubChem BioAssay.
